Compounds without any hit were thinned out: in the full panel of roughly 83,000, 20% have a hit.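 Cells were grown in 96-well plates and exposed to the test compound at a single concentration for 48 hours; results are reported as percent growth, with values below 10 considered active.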 Active and inactive are the calls of the source.
Tests used:
Test in all cases: NCI-60 one-dose screen, 48 h (100 = growth as untreated, 0 = no growth, -100 = all killed)
Details in all cases: 10 µM unless noted
SK-MEL-2 melanoma = system: SK-MEL-2 melanoma
SN12C renal = system: SN12C renal
TK-10 renal = system: TK-10 renal
ACHN renal = system: ACHN renal
A498 renal = system: A498 renal
MOLT-4 leukemia = system: MOLT-4 leukemia
SR leukemia = system: SR leukemia
RPMI-8226 leukemia = system: RPMI-8226 leukemia
OVCAR-8 ovarian = system: OVCAR-8 ovarian
OVCAR-5 ovarian = system: OVCAR-5 ovarian
OVCAR-4 ovarian = system: OVCAR-4 ovarian
SK-OV-3 ovarian = system: SK-OV-3 ovarian
IGROV1 ovarian = system: IGROV1 ovarian
OVCAR-3 ovarian = system: OVCAR-3 ovarian
HS 578T breast = system: HS 578T breast
NCI/ADR-RES ovarian = system: NCI/ADR-RES ovarian
UO-31 renal = system: UO-31 renal
CAKI-1 renal = system: CAKI-1 renal
CCRF-CEM leukemia = system: CCRF-CEM leukemia

Measured: growth

Cc1ccc(Nc2c(C(N)=O)cnc3ccc(-c4csc(N)n4)cc23)cc1
inactive: SK-MEL-2 melanoma 110% | SN12C renal 108% | TK-10 renal 96.2% | ACHN renal 84.7% | A498 renal 73.3% | MOLT-4 leukemia 95.3% | SR leukemia 94.8% | RPMI-8226 leukemia 100% | OVCAR-8 ovarian 101% | OVCAR-5 ovarian 99.6% | OVCAR-4 ovarian 87% | SK-OV-3 ovarian 108% | IGROV1 ovarian 89.3% | OVCAR-3 ovarian 108% | HS 578T breast 92.9% | NCI/ADR-RES ovarian 96.4%

CCCCCCCCCCCCCCCCNCCC[C@@H](C)[C@H]1CC[C@H]2[C@@H]3[C@H](OCCCN)C[C@@H]4C[C@H](OCCCN)CC[C@]4(C)[C@H]3C[C@H](OCCCN)[C@]12C
active: SN12C renal -82.9% | UO-31 renal -52.5% | TK-10 renal -60.3% | ACHN renal -26.5% | CAKI-1 renal -70.8% | A498 renal -5.88% | CCRF-CEM leukemia -45.5% | MOLT-4 leukemia -33.7% | SR leukemia 2.63% | RPMI-8226 leukemia -15.4% | OVCAR-8 ovarian -48.9% | OVCAR-5 ovarian -3.67% | OVCAR-4 ovarian -37.1% | SK-OV-3 ovarian -45.7% | IGROV1 ovarian -41.8% | OVCAR-3 ovarian -10.5% | HS 578T breast -34% | NCI/ADR-RES ovarian -60.6%

Cl/C(=N\Nc1ccccc1)c1ccccc1
inactive: SK-MEL-2 melanoma 96.6% | SN12C renal 93.2% | UO-31 renal 72.8% | TK-10 renal 96.8% | ACHN renal 92.5% | CAKI-1 renal 67.3% | CCRF-CEM leukemia 89.4% | MOLT-4 leukemia 80.1% | SR leukemia 123% | RPMI-8226 leukemia 104% | OVCAR-8 ovarian 75.8% | OVCAR-5 ovarian 99.1% | OVCAR-4 ovarian 92.1% | SK-OV-3 ovarian 89.4% | IGROV1 ovarian 85.6% | OVCAR-3 ovarian 91.4% | HS 578T breast 108% | NCI/ADR-RES ovarian 82.9%

CC1=C(NCCN2CCCC2)C(=O)c2c(OCc3cccc(Cl)c3)cccc2C1=O
inactive: SN12C renal 75.2% | UO-31 renal 52.7% | TK-10 renal 74.1% | ACHN renal 89.1% | CAKI-1 renal 53.7% | A498 renal 47.4% | CCRF-CEM leukemia 54.9% | MOLT-4 leukemia 51.5% | SR leukemia 14.1% | RPMI-8226 leukemia 60.9% | OVCAR-8 ovarian 79.7% | OVCAR-5 ovarian 79.9% | OVCAR-4 ovarian 73.1% | SK-OV-3 ovarian 95.2% | IGROV1 ovarian 71.8% | OVCAR-3 ovarian 85% | HS 578T breast 72.4% | NCI/ADR-RES ovarian 78.7%

O=C(O)C(O)C(O)C(=O)O.[NH-]C1CCCCC1[NH-].[Pt+2] (configuration not stated)
inactive: SK-MEL-2 melanoma 109% | SN12C renal 106% | UO-31 renal 97.9% | TK-10 renal 113% | ACHN renal 101% | A498 renal 125% | CCRF-CEM leukemia 112% | MOLT-4 leukemia 105% | SR leukemia 117% | RPMI-8226 leukemia 110% | OVCAR-5 ovarian 108% | OVCAR-4 ovarian 106% | SK-OV-3 ovarian 105% | IGROV1 ovarian 106% | OVCAR-3 ovarian 107% | HS 578T breast 109% | NCI/ADR-RES ovarian 107%

Cc1noc(C)c1-c1cc(O)cc(C(O)c2ccccc2)c1 (configuration not stated)
inactive: SK-MEL-2 melanoma 60.4% | SN12C renal 74.5% | UO-31 renal 16.9% | TK-10 renal 12.6% | ACHN renal 60.6% | CAKI-1 renal 23.8% | CCRF-CEM leukemia 46.7% | MOLT-4 leukemia 58.8% | SR leukemia 27.1% | RPMI-8226 leukemia 14.9% | OVCAR-8 ovarian 38.6% | OVCAR-5 ovarian 73.3% | OVCAR-4 ovarian 32.5% | SK-OV-3 ovarian 43.7% | IGROV1 ovarian 46% | OVCAR-3 ovarian 46.7% | HS 578T breast 33.7% | NCI/ADR-RES ovarian 59.2%

CC(=O)OCC1OC(OC2=C(CC=C(Cl)Cl)C(=O)c3ccccc3C2=O)C(OC(C)=O)C(OC(C)=O)C1OC(C)=O (configuration not stated)
active: CCRF-CEM leukemia -19.3% | MOLT-4 leukemia -21.1% | SR leukemia -3.56% | RPMI-8226 leukemia 9.85% | OVCAR-4 ovarian -34.4%
inactive: SK-MEL-2 melanoma 61.3% | SN12C renal 85.8% | TK-10 renal 117% | ACHN renal 59.9% | A498 renal 75.4% | OVCAR-8 ovarian 18% | OVCAR-5 ovarian 105% | SK-OV-3 ovarian 96% | OVCAR-3 ovarian 46.4% | HS 578T breast 96.9% | NCI/ADR-RES ovarian 93.1%

CCCCCCCCCCCCS(=O)CC(C)O (configuration not stated)
inactive: SK-MEL-2 melanoma 112% | SN12C renal 106% | UO-31 renal 95.3% | TK-10 renal 125% | ACHN renal 105% | CAKI-1 renal 110% | CCRF-CEM leukemia 101% | MOLT-4 leukemia 96.7% | SR leukemia 110% | RPMI-8226 leukemia 98.6% | OVCAR-8 ovarian 103% | OVCAR-5 ovarian 103% | OVCAR-4 ovarian 101% | SK-OV-3 ovarian 102% | IGROV1 ovarian 120% | OVCAR-3 ovarian 120% | HS 578T breast 101% | NCI/ADR-RES ovarian 117%

O=C(Nc1ccc(F)cc1)Nc1ccc(CCO)cc1
inactive: SK-MEL-2 melanoma 112% | SN12C renal 101% | UO-31 renal 94.1% | TK-10 renal 112% | ACHN renal 110% | CAKI-1 renal 103% | CCRF-CEM leukemia 107% | MOLT-4 leukemia 102% | SR leukemia 103% | RPMI-8226 leukemia 108% | OVCAR-8 ovarian 104% | OVCAR-5 ovarian 114% | OVCAR-4 ovarian 97.6% | SK-OV-3 ovarian 113% | IGROV1 ovarian 99.9% | OVCAR-3 ovarian 117% | NCI/ADR-RES ovarian 108%

COc1cccc(/C=C2/C(=O)N(Cc3ccco3)SC2=S)c1OC
inactive: SK-MEL-2 melanoma 93.1% | SN12C renal 97.6% | UO-31 renal 93.4% | TK-10 renal 117% | ACHN renal 102% | A498 renal 102% | CCRF-CEM leukemia 68.3% | MOLT-4 leukemia 92.1% | RPMI-8226 leukemia 74.2% | OVCAR-8 ovarian 81.1% | OVCAR-5 ovarian 103% | OVCAR-4 ovarian 102% | SK-OV-3 ovarian 97.8% | IGROV1 ovarian 104% | OVCAR-3 ovarian 110% | HS 578T breast 109% | NCI/ADR-RES ovarian 103%
active: SR leukemia -0.493%

COC1C/C(=N\O)C2OC(c3ccccc3)OCC2O1 (configuration not stated)
inactive: SK-MEL-2 melanoma 93.3% | SN12C renal 104% | UO-31 renal 87.2% | TK-10 renal 112% | ACHN renal 108% | CAKI-1 renal 97.9% | A498 renal 89.9% | MOLT-4 leukemia 97.6% | SR leukemia 109% | RPMI-8226 leukemia 104% | OVCAR-8 ovarian 114% | OVCAR-5 ovarian 109% | OVCAR-4 ovarian 104% | SK-OV-3 ovarian 100% | IGROV1 ovarian 109% | OVCAR-3 ovarian 110% | HS 578T breast 106% | NCI/ADR-RES ovarian 103%

Cc1cccc(NC(=O)c2sc3nc4c(cc3c2N)C(=O)CCC4)c1
active: A498 renal -12.2% | IGROV1 ovarian -4.52% | OVCAR-3 ovarian 7.66%
inactive: SK-MEL-2 melanoma 64.7% | SN12C renal 44.2% | UO-31 renal 41.2% | TK-10 renal 75.6% | CCRF-CEM leukemia 25.4% | MOLT-4 leukemia 51.1% | SR leukemia 26.2% | RPMI-8226 leukemia 31.6% | OVCAR-8 ovarian 52.2% | OVCAR-5 ovarian 44.6% | OVCAR-4 ovarian 40.1% | SK-OV-3 ovarian 35.3% | HS 578T breast 18.6% | NCI/ADR-RES ovarian 17.4%

Cc1ccc2c(NCCCN(C)C)c3c(C)nn(C)c3nc2c1
inactive: SK-MEL-2 melanoma 44% | SN12C renal 42.9% | TK-10 renal 28.4% | ACHN renal 27.2% | CAKI-1 renal 14.5% | A498 renal 28.3% | CCRF-CEM leukemia 31.7% | MOLT-4 leukemia 10.7% | RPMI-8226 leukemia 27.8% | OVCAR-5 ovarian 39.3% | OVCAR-4 ovarian 28.7% | SK-OV-3 ovarian 39.2% | IGROV1 ovarian 29.2% | OVCAR-3 ovarian 49.3% | HS 578T breast 74.1% | NCI/ADR-RES ovarian 45.3%
active: SR leukemia 5.55% | OVCAR-8 ovarian -5.26%

CCCCCCCCOC(=O)CC[C@@H](C)[C@H]1CC[C@H]2[C@@H]3[C@H](OC(=O)CCN)C[C@@H]4C[C@H](OC(=O)CCN)CC[C@]4(C)[C@H]3C[C@H](OC(=O)CCN)[C@]12C
active: CCRF-CEM leukemia -37.5% | SR leukemia -12.9%
inactive: SK-MEL-2 melanoma 126% | SN12C renal 77.6% | UO-31 renal 105% | TK-10 renal 136% | ACHN renal 96.2% | CAKI-1 renal 108% | MOLT-4 leukemia 26.1% | RPMI-8226 leukemia 77.8% | OVCAR-8 ovarian 69.5% | OVCAR-5 ovarian 92.1% | OVCAR-4 ovarian 75.7% | SK-OV-3 ovarian 90.9% | IGROV1 ovarian 77.2% | OVCAR-3 ovarian 108% | HS 578T breast 79.5% | NCI/ADR-RES ovarian 101%

Cc1cc(Nc2nc(-c3cccnc3)nc3ccccc23)n[nH]1
inactive: SK-MEL-2 melanoma 38.8% | SN12C renal 58.9% | UO-31 renal 60.4% | ACHN renal 38% | CCRF-CEM leukemia 57.3% | MOLT-4 leukemia 89.5% | SR leukemia 15.5% | RPMI-8226 leukemia 98.8% | OVCAR-8 ovarian 80.6% | OVCAR-5 ovarian 65.9% | OVCAR-4 ovarian 60.8% | SK-OV-3 ovarian 21.9% | IGROV1 ovarian 28.9% | OVCAR-3 ovarian 59% | NCI/ADR-RES ovarian 69.3%
active: CAKI-1 renal 2.35% | HS 578T breast 5.1%

CCOC(=O)c1ccc2c(c1)nc(/C=C/c1ccc(Cl)cc1)n2-c1cc(C(C)(C)C)[nH]n1
active: MOLT-4 leukemia -2.76%
inactive: SK-MEL-2 melanoma 79.6% | SN12C renal 74.6% | UO-31 renal 46.8% | TK-10 renal 60% | ACHN renal 23.8% | CAKI-1 renal 92.3% | A498 renal 58.7% | SR leukemia 52.2% | RPMI-8226 leukemia 52.3% | OVCAR-8 ovarian 38.5% | OVCAR-5 ovarian 110% | OVCAR-4 ovarian 38.3% | SK-OV-3 ovarian 43.3% | IGROV1 ovarian 15.4% | OVCAR-3 ovarian 22.2% | HS 578T breast 51.3% | NCI/ADR-RES ovarian 68%

COc1ccc(-c2c(C)noc2-c2ccc(O)cc2O)cc1
inactive: SK-MEL-2 melanoma 101% | SN12C renal 85.7% | UO-31 renal 87.3% | ACHN renal 90.3% | CAKI-1 renal 95.8% | A498 renal 88% | CCRF-CEM leukemia 71.7% | MOLT-4 leukemia 59.1% | SR leukemia 31.1% | RPMI-8226 leukemia 50.7% | OVCAR-8 ovarian 99.9% | OVCAR-5 ovarian 112% | OVCAR-4 ovarian 76.4% | SK-OV-3 ovarian 94.1% | IGROV1 ovarian 87% | OVCAR-3 ovarian 80.5% | NCI/ADR-RES ovarian 94.6%

— PubChem BioAssay (NCI)
